{"source": "paper PMC7862700", "about": "“An all-to-all approach to the identification of sequence-specific readers for epigenetic DNA modifications on cytosine”", "assay_in_all_cases": "DAPPL (digital affinity profiling via proximity ligation, sequencing); 10 mM Tris-HCl pH 7.5, 50 mM NaCl, 1 mM DTT, 4% glycerol, room temperature, 30 min; GST-TFs on glutathione beads, 16-mer random dsDNA library, 0.1% formaldehyde crosslink after washing; high values mean tight binding", "key": {"FEV": {"target": "T1, FEV (Homo sapiens, UniProt Q99581 1-238)", "T1 sequence": "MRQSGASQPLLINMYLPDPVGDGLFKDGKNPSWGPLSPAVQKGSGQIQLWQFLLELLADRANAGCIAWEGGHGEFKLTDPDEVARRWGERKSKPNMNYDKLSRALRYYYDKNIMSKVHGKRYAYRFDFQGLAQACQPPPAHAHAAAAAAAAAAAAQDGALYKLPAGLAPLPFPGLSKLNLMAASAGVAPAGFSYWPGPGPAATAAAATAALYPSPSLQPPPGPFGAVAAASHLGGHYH", "conditions": "protein: recombinant; tags: N-terminal GST; dsDNA, one strand shown", "in_short": "(§1)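 GST fusions of human transcription factors were expressed in yeast and captured with glutathione beads. Once given DNA barcodes and pooled alongside a tag-only sample, they were incubated for 30 min at room temperature with 200 nmole of a random double-stranded 16-mer DNA library in Tris/NaCl/DTT/glycerol buffer, then washed, crosslinked (0.1% formaldehyde), proximity-ligated, PCR-amplified and sequenced on an Illumina NextSeq500. The binding signal of each hexamer is its read frequency for a factor divided by its frequency for the tag-only sample.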"}, "ETV5": {"target": "ETV5 (Homo sapiens, UniProt P41161 1-510)", "sequence (P41161 whole entry)": "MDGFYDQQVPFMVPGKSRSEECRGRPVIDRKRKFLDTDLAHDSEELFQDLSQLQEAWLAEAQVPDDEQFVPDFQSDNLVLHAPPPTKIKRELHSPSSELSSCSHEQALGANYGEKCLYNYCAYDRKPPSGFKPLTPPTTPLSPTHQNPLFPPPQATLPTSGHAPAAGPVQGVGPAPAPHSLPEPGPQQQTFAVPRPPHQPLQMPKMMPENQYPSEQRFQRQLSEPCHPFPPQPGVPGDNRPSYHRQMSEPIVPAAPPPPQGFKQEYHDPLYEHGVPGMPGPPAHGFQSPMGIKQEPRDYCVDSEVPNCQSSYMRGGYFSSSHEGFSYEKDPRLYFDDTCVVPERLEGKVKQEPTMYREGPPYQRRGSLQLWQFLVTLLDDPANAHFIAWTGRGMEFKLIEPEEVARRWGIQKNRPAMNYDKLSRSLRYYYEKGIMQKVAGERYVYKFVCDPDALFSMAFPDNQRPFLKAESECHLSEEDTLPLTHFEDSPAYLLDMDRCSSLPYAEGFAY", "conditions": "protein: recombinant; tags: N-terminal GST; dsDNA, one strand shown", "in_short": "as §1"}, "HSF1": {"target": "HSF1 (Homo sapiens, UniProt Q00613 1-529)", "sequence (Q00613 whole entry)": "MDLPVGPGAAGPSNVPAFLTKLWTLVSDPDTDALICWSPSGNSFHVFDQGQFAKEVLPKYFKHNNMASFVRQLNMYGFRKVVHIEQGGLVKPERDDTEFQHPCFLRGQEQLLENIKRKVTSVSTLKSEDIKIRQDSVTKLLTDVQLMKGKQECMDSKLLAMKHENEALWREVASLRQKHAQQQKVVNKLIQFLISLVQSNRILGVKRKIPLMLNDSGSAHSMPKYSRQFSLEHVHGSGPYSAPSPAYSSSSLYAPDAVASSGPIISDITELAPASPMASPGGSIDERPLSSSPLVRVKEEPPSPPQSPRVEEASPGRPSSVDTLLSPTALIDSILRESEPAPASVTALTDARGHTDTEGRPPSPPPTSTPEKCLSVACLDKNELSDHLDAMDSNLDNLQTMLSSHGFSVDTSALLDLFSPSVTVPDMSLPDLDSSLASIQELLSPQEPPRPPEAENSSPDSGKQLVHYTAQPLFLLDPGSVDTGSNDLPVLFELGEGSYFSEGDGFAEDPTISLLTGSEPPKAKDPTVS", "conditions": "protein: recombinant; tags: N-terminal GST; chain copies: 3; dsDNA, one strand shown", "in_short": "as §1"}, "SPIC": {"target": "T2, SPIC (Homo sapiens, UniProt Q8N5J4 1-248)", "T2 sequence": "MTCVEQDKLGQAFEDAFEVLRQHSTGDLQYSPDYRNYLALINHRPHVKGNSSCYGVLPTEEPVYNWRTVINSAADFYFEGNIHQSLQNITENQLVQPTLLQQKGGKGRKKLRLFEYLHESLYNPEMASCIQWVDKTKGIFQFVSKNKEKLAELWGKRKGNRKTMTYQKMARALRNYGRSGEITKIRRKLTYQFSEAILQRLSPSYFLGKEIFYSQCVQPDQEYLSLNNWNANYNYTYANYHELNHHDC", "conditions": "protein: recombinant; tags: N-terminal GST; dsDNA, one strand shown", "in_short": "as §1"}, "ELF4": {"target": "ELF4 (Homo sapiens, UniProt Q99607 1-663)", "sequence (Q99607 whole entry)": "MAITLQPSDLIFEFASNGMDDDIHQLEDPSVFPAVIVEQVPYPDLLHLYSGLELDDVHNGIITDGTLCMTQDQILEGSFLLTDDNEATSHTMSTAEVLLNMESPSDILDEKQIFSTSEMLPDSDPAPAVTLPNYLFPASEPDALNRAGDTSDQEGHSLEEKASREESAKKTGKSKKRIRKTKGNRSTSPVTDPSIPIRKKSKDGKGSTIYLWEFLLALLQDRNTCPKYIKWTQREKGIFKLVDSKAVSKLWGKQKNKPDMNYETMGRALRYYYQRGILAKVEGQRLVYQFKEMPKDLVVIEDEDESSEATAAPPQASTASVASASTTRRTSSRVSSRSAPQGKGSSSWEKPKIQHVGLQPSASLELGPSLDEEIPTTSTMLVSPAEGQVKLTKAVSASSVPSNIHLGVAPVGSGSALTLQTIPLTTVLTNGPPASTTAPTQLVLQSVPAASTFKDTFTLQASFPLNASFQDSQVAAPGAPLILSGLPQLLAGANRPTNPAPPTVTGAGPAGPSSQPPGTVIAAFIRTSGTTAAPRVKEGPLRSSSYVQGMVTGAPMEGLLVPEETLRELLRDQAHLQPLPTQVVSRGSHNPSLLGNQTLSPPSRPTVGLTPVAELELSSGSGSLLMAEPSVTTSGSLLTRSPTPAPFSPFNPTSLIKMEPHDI", "conditions": "protein: recombinant; tags: N-terminal GST; dsDNA, one strand shown", "in_short": "as §1"}, "ELK4": {"target": "T3, ELK4 (Homo sapiens, UniProt P28324-2 1-405)", "T3 sequence": "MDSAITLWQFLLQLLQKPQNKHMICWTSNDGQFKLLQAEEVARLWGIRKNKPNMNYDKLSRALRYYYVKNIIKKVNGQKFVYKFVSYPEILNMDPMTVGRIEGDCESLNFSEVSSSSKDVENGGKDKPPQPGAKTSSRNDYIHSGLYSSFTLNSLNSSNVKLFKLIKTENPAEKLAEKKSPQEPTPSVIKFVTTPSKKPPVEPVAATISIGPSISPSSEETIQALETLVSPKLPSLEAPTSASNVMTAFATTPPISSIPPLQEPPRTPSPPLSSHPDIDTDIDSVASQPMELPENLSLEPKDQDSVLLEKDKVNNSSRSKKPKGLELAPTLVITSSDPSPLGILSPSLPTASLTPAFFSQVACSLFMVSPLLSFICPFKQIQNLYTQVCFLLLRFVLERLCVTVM", "conditions": "protein: recombinant; tags: N-terminal GST; dsDNA, one strand shown", "in_short": "as §1"}, "ETV2": {"target": "T4, ETV2 (Homo sapiens, UniProt O00321 1-342)", "T4 sequence": "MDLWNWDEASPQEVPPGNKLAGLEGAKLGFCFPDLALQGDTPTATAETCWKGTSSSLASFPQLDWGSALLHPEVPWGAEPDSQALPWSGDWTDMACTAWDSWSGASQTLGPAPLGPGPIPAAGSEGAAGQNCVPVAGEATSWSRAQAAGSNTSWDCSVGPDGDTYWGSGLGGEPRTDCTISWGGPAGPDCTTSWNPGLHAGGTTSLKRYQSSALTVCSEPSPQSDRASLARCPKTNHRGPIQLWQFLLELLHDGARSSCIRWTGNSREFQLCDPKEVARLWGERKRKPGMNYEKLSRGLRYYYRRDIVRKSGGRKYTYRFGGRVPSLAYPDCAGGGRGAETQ", "conditions": "protein: recombinant; tags: N-terminal GST; dsDNA, one strand shown", "in_short": "as §1"}, "ELF3": {"target": "T5, ELF3 (Homo sapiens, UniProt P78545 1-371)", "T5 sequence": "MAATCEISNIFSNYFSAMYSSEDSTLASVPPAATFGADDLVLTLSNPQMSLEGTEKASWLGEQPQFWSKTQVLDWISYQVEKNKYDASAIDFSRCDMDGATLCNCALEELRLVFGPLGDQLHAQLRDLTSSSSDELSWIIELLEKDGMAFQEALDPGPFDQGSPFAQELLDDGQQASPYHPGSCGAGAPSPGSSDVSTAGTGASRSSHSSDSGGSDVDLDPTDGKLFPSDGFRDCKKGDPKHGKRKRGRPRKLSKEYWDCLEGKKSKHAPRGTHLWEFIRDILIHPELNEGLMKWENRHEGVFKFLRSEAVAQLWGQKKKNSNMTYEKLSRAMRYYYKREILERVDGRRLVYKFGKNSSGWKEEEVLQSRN", "conditions": "protein: recombinant; tags: N-terminal GST; dsDNA, one strand shown", "in_short": "as §1"}, "CRX": {"target": "CRX (Homo sapiens, UniProt O43186 1-299)", "sequence (O43186 whole entry)": "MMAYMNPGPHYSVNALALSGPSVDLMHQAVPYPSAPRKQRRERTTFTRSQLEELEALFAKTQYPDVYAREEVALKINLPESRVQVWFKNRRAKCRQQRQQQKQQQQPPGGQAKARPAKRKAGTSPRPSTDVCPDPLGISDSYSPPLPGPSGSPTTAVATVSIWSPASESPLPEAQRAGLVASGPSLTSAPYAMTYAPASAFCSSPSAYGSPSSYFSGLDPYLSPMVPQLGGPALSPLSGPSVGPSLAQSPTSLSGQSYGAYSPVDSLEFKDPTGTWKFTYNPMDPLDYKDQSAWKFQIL", "conditions": "protein: recombinant; tags: N-terminal GST; dsDNA, one strand shown", "in_short": "as §1"}, "ETV1": {"target": "ETV1 (Homo sapiens, UniProt P50549 1-477)", "sequence (P50549 whole entry)": "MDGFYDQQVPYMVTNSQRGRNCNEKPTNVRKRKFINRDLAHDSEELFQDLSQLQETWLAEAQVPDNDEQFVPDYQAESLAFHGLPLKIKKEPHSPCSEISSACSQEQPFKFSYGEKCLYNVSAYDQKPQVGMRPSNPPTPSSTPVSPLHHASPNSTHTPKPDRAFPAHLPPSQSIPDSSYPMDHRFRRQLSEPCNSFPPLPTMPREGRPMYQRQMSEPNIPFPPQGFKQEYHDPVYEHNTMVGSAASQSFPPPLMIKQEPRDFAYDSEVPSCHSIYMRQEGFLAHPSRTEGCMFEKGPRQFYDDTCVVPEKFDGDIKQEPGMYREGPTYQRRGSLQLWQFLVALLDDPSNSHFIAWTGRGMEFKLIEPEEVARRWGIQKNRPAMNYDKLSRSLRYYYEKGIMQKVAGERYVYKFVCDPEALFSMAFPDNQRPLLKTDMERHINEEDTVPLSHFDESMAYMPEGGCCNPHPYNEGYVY", "conditions": "protein: recombinant; tags: N-terminal GST; dsDNA, one strand shown", "in_short": "as §1"}}}
{"sequence": "TCATCA", "values": [{"measurement": "binding signal", "setting": "FEV", "result": "1.12 fold enrichment (6-mer frequency, TF over GST control)"}, {"measurement": "binding signal", "setting": "ETV5", "result": "1.09 fold enrichment (6-mer frequency, TF over GST control)"}, {"measurement": "binding signal", "setting": "HSF1", "result": "1.06 fold enrichment (6-mer frequency, TF over GST control)"}, {"measurement": "binding signal", "setting": "SPIC", "result": "1.16 fold enrichment (6-mer frequency, TF over GST control)"}, {"measurement": "binding signal", "setting": "ELF4", "result": "1.18 fold enrichment (6-mer frequency, TF over GST control)"}, {"measurement": "binding signal", "setting": "ELK4", "result": "1.26 fold enrichment (6-mer frequency, TF over GST control)"}, {"measurement": "binding signal", "setting": "ETV2", "result": "1.07 fold enrichment (6-mer frequency, TF over GST control)"}, {"measurement": "binding signal", "setting": "ELF3", "result": "1.07 fold enrichment (6-mer frequency, TF over GST control)"}, {"measurement": "binding signal", "setting": "CRX", "result": "1.07 fold enrichment (6-mer frequency, TF over GST control)"}, {"measurement": "binding signal", "setting": "ETV1", "result": "1.06 fold enrichment (6-mer frequency, TF over GST control)"}]}
